Experimental data from the supplement of paper PMC8728848.
This is one part of a sample in which the strongest signals are shown more often than they occur.

How the values were obtained:
Assay in all cases: glycan array binding signal (z-score within array); higher = stronger binding
Conditions in all cases: glycan notation: IUPAC condensed, linker removed
[1] = biological target: Fuc(a1-2)Gal(b1-3)GalNAc(b1-3)Gal(a1-4)Gal(b1-4)Glc
In short: (§1)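 Columns mapping to the same glycan were averaged after glycan names were converted to IUPAC-condensed notation. The data come from 3228 arrays in the Consortium for Functional Glycomics database, limited to those with an available protein sequence. Binding is reported as a within-array Z-score averaged across arrays of one protein sequence and across linkers.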

[2] = biological target: Fuc(a1-2)Gal(b1-3)GlcNAc(b1-3)[Neu5Ac(a2-6)Gal(b1-4)GlcNAc(b1-6)]Gal(b1-4)Glc
In short: as §1

[3] = biological target: Fuc(a1-2)Gal(b1-3)GlcNAc6S
In short: as §1

[4] = biological target: Fuc(a1-2)Gal(b1-3)[Fuc(a1-4)]GlcNAc(b1-2)Man(a1-3)[Fuc(a1-2)Gal(b1-3)[Fuc(a1-4)]GlcNAc(b1-2)Man(a1-6)]Man(b1-4)GlcNAc(b1-4)[Fuc(a1-6)]GlcNAc(b1-4)[Fuc(a1-6)]GlcNAc
In short: as §1

Fuc(a1-2)Gal(b1-4)GlcNAc = biological target: Fuc(a1-2)Gal(b1-4)GlcNAc
In short: as §1

[5] = biological target: Fuc(a1-2)Gal(b1-4)GlcNAc(b1-3)Gal(b1-4)GlcNAc(b1-2)Man(a1-3)[Fuc(a1-2)Gal(b1-4)GlcNAc(b1-3)Gal(b1-4)GlcNAc(b1-2)Man(a1-6)]Man(b1-4)GlcNAc(b1-4)GlcNAc
In short: as §1

[6] = biological target: Fuc(a1-2)Gal(b1-4)GlcNAc(b1-3)Gal(b1-4)GlcNAc(b1-3)Gal(b1-4)GlcNAc
In short: as §1

[7] = biological target: Fuc(a1-2)Gal(b1-4)[Fuc(a1-3)]GlcNAc
In short: as §1

[8] = biological target: Fuc(a1-2)Gal(b1-4)[Fuc(a1-3)]GlcNAc(b1-3)GalNAc
In short: as §1

[9] = biological target: Fuc(a1-2)[Gal(a1-4)]Gal(b1-4)GlcNAc
In short: as §1

[10] = biological target: Fuc(a1-2)[GalNAc(a1-3)]Gal(b1-3)GalNAc(a1-3)[Fuc(a1-2)]Gal(b1-4)GlcNAc
In short: as §1

[11] = biological target: Fuc(a1-2)[GalNAc(a1-3)]Gal(b1-3)GalNAc(b1-3)Gal(a1-4)Gal(b1-4)Glc
In short: as §1

[12] = biological target: Fuc(a1-2)[GalNAc(a1-3)]Gal(b1-4)GlcNAc(b1-2)Man(a1-3)[Fuc(a1-2)[GalNAc(a1-3)]Gal(b1-4)GlcNAc(b1-2)Man(a1-6)]Man(b1-4)GlcNAc(b1-4)GlcNAc
In short: as §1

[13] = biological target: Fuc(a1-2)[GalNAc(a1-3)]Gal(b1-4)GlcNAc(b1-3)[Fuc(a1-2)[GalNAc(a1-3)]Gal(b1-4)GlcNAc(b1-6)]GalNAc
In short: as §1

[14] = biological target: Gal(a1-3)Gal(b1-3)GlcNAc(b1-2)Man(a1-3)[Gal(a1-3)Gal(b1-3)GlcNAc(b1-2)Man(a1-6)]Man(b1-4)GlcNAc(b1-4)GlcNAc
In short: as §1

[15] = biological target: Gal(a1-3)Gal(b1-4)GlcNAc(b1-2)Man
In short: as §1

[16] = biological target: Gal(a1-3)Gal(b1-4)GlcNAc(b1-3)GalNAc
In short: as §1

[17] = biological target: Gal(a1-3)[Gal(a1-4)]Gal(b1-4)GlcNAc
In short: as §1

[18] = biological target: Gal(b1-3)GalNAc(a1-3)[Fuc(a1-2)]Gal(b1-4)Glc
In short: as §1

[19] = biological target: Gal(b1-3)GalNAc(b1-3)Gal(a1-4)Gal(b1-4)Glc
In short: as §1

Gal(b1-3)GlcNAc(b1-2)Man = biological target: Gal(b1-3)GlcNAc(b1-2)Man
In short: as §1

[20] = biological target: Gal(b1-3)GlcNAc(b1-2)[Gal(b1-3)GlcNAc(b1-6)]Man(a1-6)[Gal(b1-3)GlcNAc(b1-2)Man(a1-3)]Man(b1-4)GlcNAc(b1-4)GlcNAc
In short: as §1

[21] = biological target: Gal(b1-3)GlcNAc(b1-6)Gal(b1-4)GlcNAc
In short: as §1

[22] = biological target: Gal(b1-3)[Neu5Ac(b2-6)]GalNAc
In short: as §1

[23] = biological target: Gal(b1-4)GlcNAc(b1-2)Man(a1-3)Man(b1-4)GlcNAc(b1-4)GlcNAc
In short: as §1

[24] = biological target: Gal(b1-4)GlcNAc(b1-2)Man(a1-3)[GlcNAc(b1-2)Man(a1-6)]Man(b1-4)GlcNAc(b1-4)GlcNAc
In short: as §1

[25] = biological target: Gal(b1-4)GlcNAc(b1-2)Man(a1-6)[Man(a1-3)]Man(b1-4)GlcNAc(b1-4)GlcNAc
In short: as §1

[26] = biological target: Gal(b1-4)GlcNAc(b1-2)[Gal(b1-4)GlcNAc(b1-6)]Man(a1-6)[GlcNAc(b1-4)][Gal(b1-4)GlcNAc(b1-2)Man(a1-3)]Man(b1-4)GlcNAc(b1-4)GlcNAc
In short: as §1

[27] = biological target: Gal(b1-4)GlcNAc(b1-3)Gal(b1-4)Glc
In short: as §1

[28] = biological target: Gal(b1-4)GlcNAc(b1-3)Gal(b1-4)GlcNAc
In short: as §1

B1: SBD-G4S3-Fc (protein)
chain: MASIPSSASVQLDSYNYDGSTFSGKIYVKNIAYSKKVTVVYADGSDNWNNNGNIIAASFSGPISGSNYEYWTFSASVKGIKEFYIKYEVSGKTYYDNNNSANYQVSTGGGGSGGGGSGGGGSEFVPRDCGCKPCICTVPEVSSVFIFPPKPKDVLTITLTPKVTCVVVDISKDDPEVQFSWFVDDVEVHTAQTQPREEQFNSTFRSVSELPIMHQDWLNGKEFKCRVNSAAFPAPIEKTISKTKGRPKAPQVYTIPPPKEQMAKDKVSLTCMITDFFPEDITVEWQWNGQPAENYKNTQPIMDTDGSYFVYSKLNVQKSNWEAGNTFTCSVLHEGLHNHHTEKSLSHSPGAA
For B1, the “glycan array binding signal (z-score)” value [1] was -0.249, the “glycan array binding signal (z-score)” value [2] was -0.478 and the “glycan array binding signal (z-score)” value [3] was -0.371. For the same binder, the “glycan array binding signal (z-score)” value [4] was 0.339, the “glycan array binding signal (z-score)” value (Fuc(a1-2)Gal(b1-4)GlcNAc) was -0.284 and the “glycan array binding signal (z-score)” value [5] was 1.23. The “glycan array binding signal (z-score)” value [6] was -0.034, the “glycan array binding signal (z-score)” value [7] was 0.134 and the “glycan array binding signal (z-score)” value [8] was 0.32. For the same binder, the “glycan array binding signal (z-score)” value [9] was -0.203, the “glycan array binding signal (z-score)” value [10] was 5.6 and the “glycan array binding signal (z-score)” value [11] was 0.07. For the same binder, the “glycan array binding signal (z-score)” value [12] was 0.007, the “glycan array binding signal (z-score)” value [13] was -0.2 and the “glycan array binding signal (z-score)” value [14] was 1.16. For the same binder, the “glycan array binding signal (z-score)” value [15] was -0.234, the “glycan array binding signal (z-score)” value [16] was 0.357 and the “glycan array binding signal (z-score)” value [17] was 1.33. For the same binder, the “glycan array binding signal (z-score)” value [18] was -0.267, the “glycan array binding signal (z-score)” value [19] was 0.103 and the “glycan array binding signal (z-score)” value (Gal(b1-3)GlcNAc(b1-2)Man) was -0.388. For the same binder, the “glycan array binding signal (z-score)” value [20] was -0.089, the “glycan array binding signal (z-score)” value [21] was -0.401 and the “glycan array binding signal (z-score)” value [22] was -0.146. For the same binder, the “glycan array binding signal (z-score)” value [23] was 0.225, the “glycan array binding signal (z-score)” value [24] was -0.37 and the “glycan array binding signal (z-score)” value [25] was 0.054. The “glycan array binding signal (z-score)” value [26] was 0.227, the “glycan array binding signal (z-score)” value [27] was -0.301 and the “glycan array binding signal (z-score)” value [28] was -0.054.
